Measured values reported in PubChem BioAssay (NCI).
This is part of a sample that, as a whole, favours compounds with a hit. Of some 79,000 tested, about 15% had one in any assay. The source made the active and inactive calls. No stated cut-off is given here; in the data, active means growth inhibition above about 70%; inactive means the rest.

Experiments:
[1] = NCI Yeast Anticancer Drug Screen. Data for the rad50 strain (AID 155);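 further: 0% = growth of vehicle-only cultures of the same strain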; details: S. cerevisiae rad50 strain growth inhibition, hits give high values
Method in brief: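 Vehicle-treated cultures provide the reference for the growth inhibition reported for compound-exposed, repair-deficient yeast.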

[2] = NCI Yeast Anticancer Drug Screen. Data for the mec2-1 strain (AID 157); details: S. cerevisiae mec2-1 strain, hits give high values
Method in brief: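 Compounds were applied to mec2-1 yeast cells. Their growth was then compared with that of vehicle-treated cultures to give growth inhibition.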

[3] = NCI Yeast Anticancer Drug Screen. Data for the sgs1 mgt1 strain (AID 161);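 further: 0% = growth of cultures given vehicle only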; details: S. cerevisiae sgs1 mgt1 strain, hits give high values
Method in brief: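 Compounds are added to genetically altered yeast, and growth is compared with cultures given vehicle alone to give percent inhibition.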

[4] = NCI Yeast Anticancer Drug Screen. Data for the cln2 rad14 strain (AID 165);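 further: 0% = growth equal to vehicle treated cultures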; details: S. cerevisiae cln2 rad14 strain, hits give high values
Method in brief: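 Strain: cln2 rad14 yeast, altered in cell cycle control and DNA damage repair. Read-out: growth inhibition vs vehicle.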

[5] = NCI Yeast Anticancer Drug Screen. Data for the bub3 strain (AID 167); details: S. cerevisiae bub3 mutant strain, hits give high values
Method in brief: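 Mutant yeast screening strain plus compound; vehicle-treated cultures serve as the 0% inhibition reference.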

[6] = NCI Yeast Anticancer Drug Screen. Data for the mlh1 rad18 strain (AID 175); details: S. cerevisiae mlh1 rad18 strain growth inhibition, hits give high values
Method in brief: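 A repair-deficient yeast strain is exposed to test compound, and growth is scored relative to vehicle-treated controls.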

[7] = at 5.0 µM (retest, dose inferred, filed as 0.5)
[8] = at 50.0 µM (retest, dose inferred, filed as 5.0)

Measured: growth inhibition

COc1ccc(/C=C/[N+](=O)[O-])cc1
active: [1]; [7] 71% | [1]; [8] 99% | [2]; [8] 100% | [3]; [8] 100% | [4]; [8] 99% | [5]; [8] 99% | [6]; [8] 99%
inactive: [2]; [7] 27% | [3]; [7] 65% | [4]; [7] 11% | [5]; [7] 14% | [6]; [7] -11%

C=CC(=O)NCO
inactive: [1]; at 50.0 µM -3.9% | [2]; at 50.0 µM 15.2% | [3]; at 50.0 µM -1.4% | [4]; at 50.0 µM -20.4% | [5]; at 50.0 µM 3.6% | [6]; at 50.0 µM -12.3%

CCOC(=O)/C(=C\c1ccc(OC)cc1)[Se]c1ccccc1
inactive: [1]; at 50.0 µM 50% | [2]; at 50.0 µM -11% | [3]; at 50.0 µM 39.5% | [4]; at 50.0 µM 13.8% | [5]; at 50.0 µM 44.6% | [6]; at 50.0 µM 59.9%

O=C(CBr)OCC(O)CCl (stereo not drawn)
active: [1]; [7] 92% | [1]; [8] 99% | [2]; [7] 70% | [2]; [8] 100% | [3]; [7] 96% | [3]; [8] 100% | [4]; [8] 99% | [5]; [7] 79% | [5]; [8] 100% | [6]; [8] 99%
inactive: [4]; [7] 49% | [6]; [7] 47%

CCC(CC)COC(=O)CI
active: [1]; [8] 97% | [2]; [8] 79% | [3]; [8] 99% | [6]; [8] 87%
inactive: [1]; [7] 33% | [2]; [7] 19% | [3]; [7] 28% | [4]; [7] 15% | [4]; [8] 40% | [6]; [7] -20%

CCOC(=O)C1C(=O)C(C(=O)OCC)C2c3ccccc3-c3ccccc3C1N2C (stereo not drawn)
inactive: [1]; at 50.0 µM 29.8% | [2]; at 50.0 µM 7.25% | [3]; at 50.0 µM 35.2% | [4]; at 50.0 µM -7.35% | [5]; at 50.0 µM 8.7%

O=C(CN1CCCCC1)c1ccc(Br)cc1
inactive: [1]; at 50.0 µM 15.7% | [2]; at 50.0 µM 6.1% | [3]; at 50.0 µM 9.4% | [4]; at 50.0 µM -20.9% | [5]; at 50.0 µM -12.4% | [6]; at 50.0 µM 9.55%

CN1CCN(Cc2ccccc2)CC1CC#N (stereo not drawn)
inactive: [1]; at 50.0 µM -17.3% | [2]; at 50.0 µM -34.8% | [3]; at 50.0 µM -24.1% | [4]; at 50.0 µM -0.2% | [5]; at 50.0 µM 2.65% | [6]; at 50.0 µM -30.9%

c1cc2c3c(cccc3c1)CC2
inactive: [1]; at 50.0 µM -22.4% | [2]; at 50.0 µM 35.4% | [3]; at 50.0 µM -0.65% | [4]; at 50.0 µM -16.3% | [5]; at 50.0 µM 44.4%
